Measured values from PubChem BioAssay (EPA / NIEHS).
Where “and” joins values, the source holds several entries; their conditions need not be identical. Equal entries are not always repeated. Calls of active or inactive are those of the source. The calls were made as follows: active = hit-call score of the fitted dose curve at least 0.9, where 1 is the maximum; inactive = score below 0.9.

The molecules below were run on TIMP metallopeptidase inhibitor 2 (TIMP2), TIMP2 (gene 7077) (assay: BSK_KF3CT_TIMP2: BioMAP Diversity Plus: KF3CT Assay for TIMP metallopeptidase inhibitor 2 (TIMP2) Biomarker Activity (AID 2283071)). Details: primary human keratinocytes with fibroblasts; actives raise or lower the signal.
Experimental: BSK_KF3CT is a cell-based, multiplexed-readout assay that uses keratinocytes and foreskin fibroblasts, a human skin primary cell co-culture, with measurements taken at 24 hours after chemical dosing in a 96-well plate.BSK_KF3CT_TIMP2 is an assay component measured in the BSK_KF3CT assay. It measures TIMP-2 antibody related to regulation of gene expression using ELISA technology.Data from the assay component BSK_KF3CT_TIMP2 was analyzed into 1 assay endpoint. This assay endpoint, BSK_KF3CT_TIMP2, was analyzed with bidirectional fitting relative to DMSO as the negative control and baseline of activity. Using a type of binding reporter, gain or loss-of-signal activity can be used to understand changes in the signaling as they relate to the gene TIMP2. Furthermore, this assay endpoint can be referred to as a primary readout, because this assay has produced multiple assay endpoints where this one serves a signaling function. To generalize the intended target to other relatable targets, this assay endpoint is annotated to the protease inhibitor intended target family, where the subfamily is metalloproteinase inhibitor.
The levels of cell surface (or secreted, indicated by the prefix "s") biomarker endpoints were measured by ELISA. Overt cytotoxicity to cells in confluent adherent cultures (all systems other than the BT system) was assessed by measuring total protein levels using sulforhodamine B (SRB) staining in parallel cultures at the time of biomarker measurements, indicated as SRB endpoints. For proliferation assays for adherent cell types, individual cell types are cultured at sub-confluence and relative cell numbers quantified by SRB staining at time points optimized for each system (48 h: 3C and CASM3C systems; 72 h: BT and HDF3CGF systems; 96 h: SAg system). SRB was performed by staining cells with 0.1% SRB after fixation with 10% TCA and reading wells at 560 nm.Viability and proliferation of PBMC (T cells) was quantified by Alamar Blue reduction for the SAg and BT systems. For PBMC viability (referred to as PBMC Cytotoxicity within the assay endpoint names), cells were plated (75,000/well in a 96-well plate) and then chemical samples added for 1 h before addition of activators, SEB and TSST-1 (20 ng/mL final concentration each). Cells were incubated for 90 h. Then, Alamar Blue (20 uL/well) (Invitrogen, Cat DAL1100) was added for 6 h, and the plates were read with a fluorescence microplate reader at 546/580 nm (excitation/emission). For PBMC proliferation, cells were plated and activated as above but incubated for only 16 h prior to addition of Alamar Blue. Plates were read after 6 h.

Compound | outcome | AC50
CCC(C)OC(=O)N1CCCCC1CCO (stereo not given) | inactive | –
S=C([S-])NCCNC(=S)[S-].[Mn+2] | inactive | –
O=C(O)C1(C(=O)Nc2ccc(Cl)cc2Cl)CC1 | inactive | –
CCSC(=O)N(CC(C)C)CC(C)C | inactive | –
CCOC(=O)NCCOc1ccc(Oc2ccccc2)cc1 | inactive | –
CC(=O)[C@H]1CC[C@H]2[C@@H]3CCC4=CC(=O)CC[C@]4(C)[C@H]3CC[C@]12C | inactive | –
CCNc1nc(N)nc(Cl)n1 | inactive | –
CCC(O)=C1C(=O)CC(C(=O)O)CC1=O (stereo not given) | inactive | –
COC(=O)c1ccccc1S(=O)(=O)NC(=O)Nc1nc(OC(F)F)cc(OC(F)F)n1 | inactive | –
CC(C)(C)[C@@H](O)[C@@H](Cc1ccc(Cl)cc1)n1cncn1 | inactive | –
CCOC(=O)C(C)Oc1ccc(Oc2nc3ccc(Cl)cc3o2)cc1 (stereo not given) | inactive | –
Cc1nn(C)c(Oc2ccccc2)c1C=NOCc1ccc(C(=O)OC(C)(C)C)cc1 | inactive | –
CCOC(=O)c1ccc(O)cc1 | inactive | –
N[C@@H](Cc1cc(I)c(Oc2ccc(O)c(I)c2)c(I)c1)C(=O)O | inactive | –
CCOC(=O)C(C)Oc1ccc(Oc2cnc3cc(Cl)ccc3n2)cc1 (stereo not given) | inactive | –
COC(=O)c1ccccc1C(=O)O | inactive | –
CCCCC(CC)CN1C(=O)C2C3C=CC(C3)C2C1=O (stereo not given) | inactive | –
CCOC(=O)[C@H](C)Oc1ccc(Oc2nc3ccc(Cl)cc3o2)cc1 | inactive | –
O=C(c1ccccc1)C1CCCCC1 | inactive | –
CSC(=O)c1cccc2nnsc12 | inactive | –

Compound | outcome | AC50
CCCN(CCC)C(=O)SCC | inactive | –
CCCOC(=O)NCCCN(C)C | inactive | –
CCCOC(=O)c1ccc(C(=O)OCCC)nc1 | inactive | –
CC1(C)C(C=C(Cl)Cl)C1C(=O)OCc1cccc(Oc2ccccc2)c1 (stereo not given) | inactive | –
CCCCCOC(=O)COc1cc(N2C(=O)C3=C(CCCC3)C2=O)c(F)cc1Cl | – | 13.4 µM (active)
N#CSCSc1nc2ccccc2s1 | – | 4.19 µM (active) and 10.2 µM (active)
COc1nc(C)nc(NC(=O)NS(=O)(=O)c2ccccc2OCCCl)n1 | inactive | –
CC(C)CCCCCCc1ccc(O)cc1 | – | 6.18 µM (active)
O=C(O)c1ccccc1 | inactive | –
C#C[C@]1(O)CC[C@H]2[C@@H]3CCC4=CC(=O)CC[C@@H]4[C@H]3CC[C@@]21CC | inactive | –
COc1c(Cl)ccc(Cl)c1C(=O)O | inactive | –
CCCCOC(=O)C(C)Oc1ccc(Oc2ccc(C(F)(F)F)cn2)cc1 (stereo not given) | inactive | –
CN(C)C(=O)Nc1ccc(Cl)c(Cl)c1 | inactive | –
CCCCC(CC)COC(=O)c1ccccc1C(=O)O (stereo not given) | inactive | –
CCN(Cc1c(F)cccc1Cl)c1c([N+](=O)[O-])cc(C(F)(F)F)cc1[N+](=O)[O-] | inactive | –
Oc1ccc(C(c2ccc(O)cc2)C(Cl)(Cl)Cl)cc1 | – | 20.7 µM (active)
CC(C)(c1ccc(O)cc1)c1ccc(O)cc1 | inactive | –
COCCO | inactive | –
COC(=O)c1cccc(C)c1S(=O)(=O)NC(=O)Nc1nc(OCC(F)(F)F)nc(N(C)C)n1 | inactive | –
S=C(S)NCCNC(=S)S.[Mn+2].[S-]C([S-])=NCCN=C([S-])[S-].[Zn+2] | inactive | –
